Experimental findings from PubChem BioAssay (NCI) are described below.

About 83,000 compounds went through this panel and 20% of them were active in at least one assay; those are over-represented in the sample as a whole.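 How to read the values: 0–100, growth inhibition (40 = 60% inhibited); 0, no net growth; -100 to 0, cell death (-40 = 40% of starting cells died; -100 = all dead).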 Values without a mark were called inactive. Calls of active or inactive are those of the source. How the source made its calls: active means growth percent below 10; inactive means the rest.

Holding throughout (assay): NCI-60 one-dose screen, 48 h (100 = growth as untreated, 0 = no growth, -100 = all killed)
Assay [1] deals with HCT-15 colon. The following applies: 10 µM unless noted.
Assay [2] concerns HT29 colon. The following applies: 10 µM unless noted.
In assay [3] the test system is SNB-75 CNS. As to conditions: 10 µM unless noted.
The test system of assay [4] is SNB-19 CNS. The following applies: 10 µM unless noted.
In assay [5] the test system is U251 CNS. The following applies: 10 µM unless noted.
Assay [6] concerns PC-3 prostate. The following applies: 10 µM unless noted.
Assay [7] deals with SK-MEL-5 melanoma. As to conditions: 10 µM unless noted.
Assay [8] deals with UACC-62 melanoma. As to conditions: 10 µM unless noted.
Assay [9] deals with LOX IMVI melanoma. The following applies: 10 µM.
In assay [10] the test system is SK-MEL-28 melanoma. As to conditions: 10 µM unless noted.
In assay [11] the test system is SK-MEL-2 melanoma. The following applies: 10 µM unless noted.
The test system of assay [12] is EKVX NSCLC. The following applies: 10 µM unless noted.
The test system of assay [13] is SN12C renal. As to conditions: 10 µM unless noted.
Assay [14] deals with UO-31 renal. The following applies: 10 µM unless noted.
Assay [15] has as its system TK-10 renal. As to conditions: 10 µM unless noted.
The subject of assay [16] is ACHN renal. As to conditions: 10 µM unless noted.
Assay [17] concerns CAKI-1 renal. The following applies: 10 µM unless noted.
In assay [18] the test system is A498 renal. As to conditions: 10 µM unless noted.
For assay [19], the system named is CCRF-CEM leukemia. The following applies: 10 µM unless noted.
Assay [20] concerns MOLT-4 leukemia. As to conditions: 10 µM unless noted.

As for `S=c1nc2[nH]c3ccccc3c2n[nH]1`, the growth is 97.3% in assay [1]; 98.6% in assay [2]; 103% in assay [3]; 83.3% in assay [4]; 105% in assay [5]; 82.3% in assay [6]. The growth in [7] is 90.1%; in assay [8] it was 87.1%; in assay [9], 89.6%; in assay [10] it was 91.7%; in assay [11] it was 5.51% (active); in assay [12], 66.4%. For the same molecule, the growth in [13] was 92.2%; in assay [14] it was 88.6%; in assay [15], 122%; in [16], 97.2%; in assay [17], 88.9%; in assay [18], 95.7%. For the same molecule, the growth in [19] is 91.3%; in [20], 104%.
`CSCCC(NC(=O)C(Cl)Cl)C(=O)O` (centres undefined): the growth was 102% in assay [1]; 100% in assay [2]; 85.6% in assay [3]; 107% in assay [4]; 90.9% in assay [5]; 89% in [6]. In addition, the growth was 99.8% in assay [7]; 95.8% in [8]; 98.4% in assay [9]; 97% in assay [10]; 102% in assay [11]; 90.2% in [12]. The growth in assay [13] was 97.5%; in assay [14], 96.3%; in assay [15], 94.1%; in assay [16], 101%; in [18] it was 108%; in assay [19] it was 97.7%. For the same molecule, in [20], the growth was 90.5%.
For `Cn1c(=O)c2nc3c(=O)n(C)c(=O)n(C)c3nc2n(C)c1=O`, the growth in assay [1] was 109%; in assay [2], 109%; in [3] it was 92.4%; in assay [4], 92.3%; in assay [5], 103%; in assay [6], 97.4%. For the same molecule, the growth in [7] was 106%; in assay [8], 94.4%; in [9] it was 105%; in [10], 122%; in assay [11], 110%; in assay [12], 93.9%. For the same molecule, the growth in [13] was 106%; in [14], 82.1%; in assay [15], 128%; in [16], 101%; in assay [18] it was 126%; in assay [19], 104%. Also, the growth in [20] is 84.9%.
On to `Cc1ccnc(Nc2nc3ccccc3[nH]2)n1`, for which the growth was 101% in assay [1]; 100% in assay [2]; 109% in assay [3]; 112% in assay [4]; 103% in assay [5]; 101% in assay [6]. Moreover, the growth is 105% in [7]; 113% in [8]; 97.9% in assay [9]; 115% in [10]; 105% in assay [11]; 104% in assay [12]. For the same molecule, the growth was 104% in assay [13]; 104% in assay [14]; 113% in assay [15]; 106% in assay [16]; 93.3% in assay [19]; 92.4% in assay [20].
Regarding `CN(C)c1ncnc2c1cnn2C`, the growth in assay [1] was 113%; in assay [2], 109%; in [3], 90.7%; in assay [4], 99.1%; in assay [5] it was 101%; in [6], 85.2%. In addition, the growth in assay [7] was 97.2%; in [8], 92.9%; in assay [9] it was 94.9%; in assay [10] it was 112%; in [11] it was 110%; in assay [12], 102%. For the same molecule, the growth in assay [13] was 97.2%; in assay [14] it was 90.6%; in assay [15], 108%; in assay [16], 110%; in [17], 100%; in assay [19], 87.4%. Besides, the growth in assay [20] was 117%.
Consider `CCOC(=O)c1c[nH][nH]c1=O`, for which the growth in assay [1] was 103%; in assay [2] it was 105%; in assay [3], 118%; in assay [4], 99.1%; in assay [5], 103%; in assay [6], 108%. Also, the growth in assay [7] was 105%; in assay [8] it was 96.2%; in assay [9], 97.8%; in assay [10] it was 127%; in assay [11], 94.1%; in assay [12] it was 116%. The growth was 104% in [13]; 93.7% in [14]; 111% in assay [15]; 106% in assay [16]; 98.5% in [18]; 107% in [19]. The growth in assay [20] is 106%.
With `CCOC(=O)Nc1nccs1`, the growth in [1] is 104%; in assay [2], 100%; in assay [3], 111%; in assay [4], 111%; in [5] it was 98.9%; in [6], 97.7%. Also, the growth in assay [7] was 99.5%; in assay [8], 99.7%; in assay [9], 103%; in assay [10], 111%; in [11] it was 111%; in assay [12] it was 99.4%. Moreover, the growth is 97.8% in assay [13]; 88.1% in [14]; 104% in assay [15]; 104% in assay [16]; 103% in [17]; 110% in [20].
Turning to `C=CCc1cc(OC)c(O)c(OC)c1`, the growth is 98.7% in assay [1]; 99.7% in assay [2]; 90.9% in [3]; 109% in assay [4]; 97.2% in assay [5]; 95.4% in [6]. In addition, the growth was 99.8% in assay [7]; 103% in assay [8]; 101% in assay [9]; 108% in assay [10]; 102% in assay [11]; 101% in [12]. The growth is 102% in [13]; 92.5% in assay [14]; 113% in assay [15]; 102% in assay [16]; 97.6% in assay [17]; 109% in assay [19]. Besides, the growth in [20] was 102%.
For the molecule `Cc1cc(Cl)cc(Cc2cc(Cl)cc(C)c2O)c1O`, the growth is 12.4% in [1]; 98.1% in assay [2]; 19.3% in assay [3]; 17.3% in assay [4]; 8.37% (active) in assay [5]; -7.63% (active) in assay [6]. For the same molecule, the growth in assay [7] is 6.88% (active); in assay [8], 16.1%; in assay [9] it was 5.44% (active); in assay [10], 22.6%; in [11], -18.1% (active); in [12], 53.9%. For the same molecule, the growth in assay [13] is 2.59% (active); in assay [14] it was 7.78% (active); in assay [15], 34.6%; in [16], 7.14% (active); in assay [17], 3.84% (active); in assay [19], 5.51% (active). Moreover, the growth in assay [20] was -15.1% (active).
As for `CC(=O)O[C@H]1CC[C@]2(C)C3=C(C(=O)C[C@H]2C1(C)C)[C@]1(C)CC[C@H]([C@H](C)CCC(=O)O)[C@@]1(C)CC3=O`, the growth was 95.5% in assay [1]; 89.7% in [2]; 91.7% in [3]; 108% in assay [4]; 101% in assay [5]; 92.4% in assay [6]. Besides, the growth in assay [7] is 102%; in [8], 106%; in assay [9] it was 98.1%; in [10] it was 105%; in assay [11], 95.3%; in [12], 90.8%. Moreover, the growth is 106% in [13]; 92.2% in [14]; 98.4% in [15]; 103% in [16]; 84.9% in assay [18]; 98.9% in [19]. Besides, the growth in [20] was 98%.
